# Source: PubChem BioAssay (NCI)
# The panel holds about 79,000 compounds, 15% with a hit somewhere; the sample as a whole holds those more often. A number with no mark means an inactive call. Activity calls are given as the source filed them. No stated cut-off is given here; in the data, active means growth inhibition above about 70%; inactive means the rest.
# Experiment: NCI Yeast Anticancer Drug Screen. Data for the cln2 rad14 strain (AID 165);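 further: 0% = growth equal to vehicle treated cultures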
# Settings: S. cerevisiae cln2 rad14 strain, at 50.0 µM, hits give high values
# Procedure, shortened: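 Readout is yeast growth inhibition versus vehicle-treated controls, using a strain with cln2 and rad14 alterations exposed to compound.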
row,SMILES,growth inhibition
1,Cc1ccc(-n2c(CSc3ccc(Cl)cc3)nnc2SCc2nc3ccccc3[nH]2)cc1,70.5% (active)
2,CC(=O)Nc1cccc(C(=O)O)c1,39.9%
3,COc1ccc2c(c1)CCCN2CCCCCCCCCN1CCCCC1,42.4%
4,CN(C)C(=O)/N=c1\ss/c(=N\C(=S)N(C)C)n1-c1ccccc1,41.6%
5,Clc1ccc(-c2nnc(-c3ccccn3)o2)c(Cl)c1,92.7% (active)
6,CC(O)CC(O)CC1CCCO1 (stereo not drawn),33.1%
7,CC[C@]1(O)C[C@H]2[C@@H]3CCc4cc(OC)ccc4[C@H]3CC[C@]2(C)[C@H]1O,68.9%
8,CCCCCCCCCCCCCCCCCCOS(=O)(=O)O (tested in a mixture with another compound),42.5%
9,C/C(=N\NC(=S)N1CCCC1)c1nc2ncccc2[nH]1,81.7% (active)
10,CC(C)(C)C1=NN=C2c3ccccc3C(=O)C21 (stereo not drawn),58.9%
11,O=C(O)c1ccc(N=CC2CO2)cc1 (stereo not drawn),21.8%
12,CCC1(C)C(C#N)(C#N)C1(C#N)C#N,43.7%
13,COc1ccc(N(C)Sc2ccccc2)cc1,35.6%
14,C/C(CCn1[nH]c(=O)ccc1=O)=N\NS(=O)(=O)c1ccc(C)cc1,-6.7%
15,CCC[n+]1ccc(/C=N\NC(N)=S)c2ccccc21,5.25%
16,O=S1CCS(=O)C1c1ccccc1 (stereo not drawn),-11.1%
17,NC(=O)c1c(Cl)nc2n1CCS2,8.4%
18,CC(C)S(=O)(=O)ON1C(=O)c2ccc(N(C)C)cc2C1=O,95.4% (active)
